# Assay results taken from PubChem BioAssay AID493170 (National Center for Advancing Translational Sciences (NCATS), 2011).
# Results filed as inconclusive are left out. A number with no mark means an inactive call. The source made the active and inactive calls. Calls come from the whole dose curve; as a rule, active = well fitted inhibition curve with a large enough effect; inconclusive = small, poorly fitted or top-dose-only effect, or effect the other way; inactive = flat fitted curve, though single readings scatter.
# Target: Ubiquitin carboxyl-terminal hydrolase 2 (Homo sapiens) (UniProt O75604)
# Sequence (O75604 whole entry, looked up): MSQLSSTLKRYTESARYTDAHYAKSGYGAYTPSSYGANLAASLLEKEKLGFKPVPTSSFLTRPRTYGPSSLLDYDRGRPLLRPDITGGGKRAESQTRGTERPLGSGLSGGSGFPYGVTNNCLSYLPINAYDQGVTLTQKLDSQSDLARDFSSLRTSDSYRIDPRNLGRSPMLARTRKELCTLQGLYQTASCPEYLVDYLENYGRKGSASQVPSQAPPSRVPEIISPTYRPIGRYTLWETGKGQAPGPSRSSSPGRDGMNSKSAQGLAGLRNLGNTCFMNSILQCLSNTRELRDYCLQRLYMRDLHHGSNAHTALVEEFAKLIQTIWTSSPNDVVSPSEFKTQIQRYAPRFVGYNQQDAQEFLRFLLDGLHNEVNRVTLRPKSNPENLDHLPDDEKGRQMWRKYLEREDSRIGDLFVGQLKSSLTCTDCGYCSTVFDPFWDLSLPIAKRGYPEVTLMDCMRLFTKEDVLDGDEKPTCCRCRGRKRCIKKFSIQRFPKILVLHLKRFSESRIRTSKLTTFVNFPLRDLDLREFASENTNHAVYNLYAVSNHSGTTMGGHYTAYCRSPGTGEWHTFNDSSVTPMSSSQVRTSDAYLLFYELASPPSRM
# Test: Ub-rhodamine 110 based assay for inhibitors Ubiquitin-specific Protease USP2a; note: nearly all actives have a fitted effect of over 50% in size
# Conditions: USP2a Ub-rhodamine110 cleavage, fluorescence; series mostly up to 38.3 µM; activity change, negative = inhibition: at the top concentration
# How it was run: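 5 nM USP2a preincubated with compounds for 30 min at RT in 20 mM Tris-HCl pH 8.0, 2 mM CaCl2, 2 mM beta-mercaptoethanol, 0.05% CHAPS. Cleavage of 150 nM Ub-rhodamine 110 read kinetically (Ex 485/Em 531) for 7 min.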
# % is set by controls: 0 for no effect and ±100 for the full control effect; potency is the fitted concentration of half-maximal effect.
Structure (SMILES),"activity change, negative = inhibition",Potency
CC(C)c1ccc(C2=C(O)c3ccccc3C(=O)C2=O)cc1,-1.3%,–
COC(=O)c1nnn(-c2nonc2N)c1CSc1ccccn1,-6.42%,–
COc1ccc(S(=O)(=O)N(C)CC(=O)Nc2cccc(C(C)=O)c2)cc1Cl,-5.77%,–
Cc1ccc(N(CC(=O)Nc2ccc(S(=O)(=O)N3CCOCC3)cc2)S(C)(=O)=O)cc1C,-7.14%,–
CC1=NN(c2ccc(C)cc2)C(=O)/C1=C/c1ccc(-c2cc([N+](=O)[O-])ccc2O)o1,–,10 µM (active)
COc1cccc(C(=O)NCc2ccc3[nH]c(C)cc3c2)c1,-1.49%,–
O=C(Nc1ccncc1)c1ccc(S(=O)(=O)Nc2ccccc2)cc1,-4.98%,–
CCC(C)Cn1c(O)cc2nn(-c3nc4ccccc4s3)c(=O)c-2c1C (stereo not given),–,10 µM (active)
COC(=O)C1CCN(C(=O)COC(=O)CC(NC(N)=O)c2ccc(Cl)cc2)CC1 (stereo not given),-0.127%,–
NC(=O)c1ncc(C(F)(F)F)cc1Oc1cccc(F)c1,-2.31%,–
Cc1ccc(NC(=O)COC(=O)c2ccc(NC(=O)CC#N)cc2)cc1S(=O)(=O)N1CCOCC1,–,10 µM (active)
CCOC(=O)c1ccc(NC(=O)C2=C(C)Nc3nc(CCCO)nn3C2c2cccc(C)c2)cc1 (stereo not given),0.0256%,–
NS(=O)(=O)c1ccc(N=Nc2c(O)c(C(=O)O)cc3ccccc23)cc1,–,5.62 µM (active)
C=C1c2cccc(O)c2C(=O)C2C(=O)[C@]3(O)C(=O)C(C(N)=O)C(=O)[C@@H](N(C)C)[C@@H]3[C@@H](O)[C@H]12 (stereo not given in full),–,8.91 µM (active)
COC(=O)c1c(N2C(=O)CCC2=O)sc2c1CCCC2,-2.79%,–
